Data taken from PubChem BioAssay (NCI).
The panel holds about 79,000 compounds, 15% with a hit somewhere; the sample as a whole holds those more often. Calls of active or inactive are those of the source. Cut-off read from the data, not from the text of the source: active = growth inhibition above about 70%; inactive = the rest.

Experiments:
[1] = NCI Yeast Anticancer Drug Screen. Data for the mlh1 strain (AID 171);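 note: 0% = growth of vehicle-treated control cultures of the same strain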; details: S. cerevisiae mlh1 strain growth inhibition, active compounds read high
Procedure, shortened: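 Test agents were incubated with yeast bearing a defined DNA damage repair or cell cycle control alteration; values are growth inhibition normalised to vehicle-treated cultures.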

[2] = NCI Yeast Anticancer Drug Screen. Data for the sgs1 strain (AID 173);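 note: 0% = growth of vehicle-only control cultures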; details: S. cerevisiae sgs1 mutant, active compounds read high
Procedure, shortened: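 Strain with an altered DNA repair or cell cycle pathway exposed to compound. Growth then measured. Value = inhibition versus vehicle control.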

[3] = NCI Yeast Anticancer Drug Screen. Data for the mlh1 rad18 strain (AID 175); details: S. cerevisiae mlh1 rad18 strain growth inhibition, active compounds read high
Procedure, shortened: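 A repair-deficient yeast strain is exposed to test compound, and growth is scored relative to vehicle-treated controls.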

[4] = NCI Yeast Anticancer Drug Screen. Data for the rad18 strain (AID 177); details: S. cerevisiae rad18 mutant growth inhibition, active compounds read high
Procedure, shortened: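 DNA-repair-defective yeast; compound treatment; growth inhibition scored against vehicle.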

[5] = NCI Yeast Anticancer Drug Screen. Data for the rad52 strain (AID 147);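 note: 0% = growth of vehicle-treated control cultures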; details: S. cerevisiae rad52 mutant growth inhibition, active compounds read high
Procedure, shortened: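 Growth of repair-deficient yeast cells was compared between compound-treated and vehicle-treated cultures to give percent inhibition.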

[6] = NCI Yeast Anticancer Drug Screen. Data for the wt1 strain (AID 149);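 note: 0% = growth of vehicle-treated wt1 cultures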; details: S. cerevisiae wt1 strain (SPY 50644) growth inhibition, active compounds read high
Procedure, shortened: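 The wt1 strain was treated with compounds, and growth was compared with vehicle-treated cultures to give inhibition.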

[7] = NCI Yeast Anticancer Drug Screen. Data for the rad50 strain (AID 155);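 note: 0% = growth of vehicle-only cultures of the same strain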; details: S. cerevisiae rad50 strain growth inhibition, active compounds read high
Procedure, shortened: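 Cells are treated with compound, grown, and their growth is then scored against vehicle-only cultures of the same repair-deficient yeast strain.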

[8] = NCI Yeast Anticancer Drug Screen. Data for the mec2-1 strain (AID 157); details: S. cerevisiae mec2-1 strain, active compounds read high
Procedure, shortened: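 Compounds were applied to mec2-1 yeast cells. Their growth was then compared with that of vehicle-treated cultures to give growth inhibition.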

[9] = NCI Yeast Anticancer Drug Screen. Data for the rad14 strain (AID 159);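 note: 0% = growth of vehicle-treated control cultures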; details: S. cerevisiae rad14 strain growth inhibition, active compounds read high
Procedure, shortened: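 Readout: yeast growth inhibition, referenced to vehicle-only cultures. Strain bears a defined alteration in DNA damage repair.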

[10] = NCI Yeast Anticancer Drug Screen. Data for the sgs1 mgt1 strain (AID 161);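 note: 0% = growth of cultures given vehicle only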; details: S. cerevisiae sgs1 mgt1 strain, active compounds read high
Procedure, shortened: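 Compounds are added to genetically altered yeast, and growth is compared with cultures given vehicle alone to give percent inhibition.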

[11] = NCI Yeast Anticancer Drug Screen. Data for the CLN2oe strain (AID 163);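 note: 0% = growth of vehicle-only control cultures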; details: S. cerevisiae CLN2oe strain, active compounds read high
Procedure, shortened: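 Cells of an engineered yeast line with disturbed cell-cycle regulation are treated with compound. Inhibition of growth is then calculated relative to the vehicle-treated reference.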

[12] = NCI Yeast Anticancer Drug Screen. Data for the cln2 rad14 strain (AID 165);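 note: 0% = growth equal to vehicle treated cultures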; details: S. cerevisiae cln2 rad14 strain, active compounds read high
Procedure, shortened: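 Strain: cln2 rad14 yeast, altered in cell cycle control and DNA damage repair. Read-out: growth inhibition vs vehicle.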

[13] = NCI Yeast Anticancer Drug Screen. Data for the bub3 strain (AID 167); details: S. cerevisiae bub3 mutant strain, active compounds read high
Procedure, shortened: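 Part of a panel of yeast mutants defective in DNA damage repair or cell cycle regulation. Each strain is grown with compound, and inhibition is calculated relative to solvent-treated cultures.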

[14] = NCI Yeast Anticancer Drug Screen. Data for the wt2 strain (AID 169);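 note: 0% = growth of vehicle-treated yeast cultures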; details: S. cerevisiae wt2 strain growth inhibition, active compounds read high
Procedure, shortened: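 Growth of compound-treated yeast is measured and expressed as inhibition relative to vehicle-only controls.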

[15] = NCI Yeast Anticancer Drug Screen. Data for the mgt1 strain (AID 153); details: S. cerevisiae mgt1 mutant growth inhibition, active compounds read high
Procedure, shortened: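 Compounds were applied to mgt1 mutant yeast, and growth was then compared against vehicle-treated control cultures to give percent inhibition.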

[16] = at 5.0 µM (retest, dose inferred, filed as 0.5)
[17] = at 50.0 µM (retest, dose inferred, filed as 5.0)

Measured: growth inhibition

CNC(=O)OCc1c(COC(=O)NC)c(-c2ccc(-c3ccccc3)cc2)n(C)c1C
active: [3]; [17] 75%
inactive: [1]; at 1.2 µM -1% | [1]; at 3.7 µM 10% | [1]; at 11.0 µM -11% | [1]; at 33.0 µM 11% | [1]; at 100.0 µM -1% | [2]; at 1.2 µM -26% | [2]; at 3.7 µM -25% | [2]; at 11.0 µM -32% | [2]; at 33.0 µM -26% | [2]; at 100.0 µM 59% | [3]; [16] 24% | [3]; at 50.0 µM 58.8% | [4]; at 1.2 µM -25% | [4]; at 3.7 µM -42% | [4]; at 11.0 µM -61% | [4]; at 33.0 µM -42% | [4]; at 100.0 µM 52%

O=C1NC(=O)C2C3C=CC(C3)C12 (centres undefined)
inactive: [5]; at 1.2 µM -7% | [5]; at 3.7 µM 0% | [5]; at 11.0 µM -2% | [5]; at 33.0 µM -7% | [5]; at 100.0 µM -7% | [6]; at 1.2 µM -5% | [6]; at 3.7 µM -5% | [6]; at 11.0 µM -7% | [6]; at 33.0 µM -7% | [6]; at 100.0 µM -5% | [7]; at 1.2 µM -6% | [7]; at 3.7 µM -4% | [7]; [16] -149% | [7]; at 11.0 µM 5% | [7]; at 33.0 µM 8% | [7]; [17] -66% | [7]; at 50.0 µM 3.3% | [7]; at 100.0 µM 0% | [8]; at 1.2 µM -1% | [8]; at 3.7 µM 0% | [8]; [16] -46% | [8]; at 11.0 µM 1% | [8]; at 33.0 µM 1% | [8]; [17] -42% | [8]; at 50.0 µM -2% | [8]; at 100.0 µM -2% | [9]; at 1.2 µM -1% | [9]; at 3.7 µM 3% | [9]; at 11.0 µM 0% | [9]; at 33.0 µM -2% | [9]; at 100.0 µM -1% | [10]; [16] 31% | [11]; at 1.2 µM -4% | [11]; at 3.7 µM -1% | [11]; at 11.0 µM 0% | [11]; at 33.0 µM -6% | [11]; at 100.0 µM -3% | [12]; [16] -55% | [12]; [17] -54% | [12]; at 50.0 µM -13.2% | [13]; at 1.2 µM -5% | [13]; at 3.7 µM -4% | [13]; [16] -64% | [13]; at 11.0 µM -7% | [13]; at 33.0 µM -8% | [13]; [17] -62% | [13]; at 50.0 µM -3.55% | [13]; at 100.0 µM -5% | [14]; at 1.2 µM -5% | [14]; at 3.7 µM 40% | [1]; at 1.2 µM 1% | [1]; at 3.7 µM 12% | [2]; at 1.2 µM -4% | [2]; at 3.7 µM 63% | [3]; [16] -124% | [3]; [17] -123% | [3]; at 50.0 µM 10.6% | [4]; at 1.2 µM -2% | [4]; at 3.7 µM 0% | [4]; at 11.0 µM 0% | [4]; at 33.0 µM 0% | [4]; at 100.0 µM 1%
active: [10]; [17] 93% | [10]; at 50.0 µM 94.3% | [14]; at 11.0 µM 94% | [14]; at 33.0 µM 97% | [14]; at 100.0 µM 98% | [1]; at 11.0 µM 79% | [1]; at 33.0 µM 95% | [1]; at 100.0 µM 97% | [2]; at 11.0 µM 97% | [2]; at 33.0 µM 98% | [2]; at 100.0 µM 98%

Cc1cc(S(=O)(=O)/N=C(/NN)NNc2cccc(C(F)(F)F)n2)c(S)cc1Cl
inactive: [5]; at 1.2 µM 1% | [5]; at 3.7 µM -1% | [5]; at 11.0 µM -2% | [5]; at 33.0 µM -4% | [5]; at 100.0 µM 23% | [6]; at 1.2 µM 0% | [6]; at 3.7 µM -2% | [6]; at 11.0 µM -2% | [6]; at 33.0 µM -7% | [6]; at 100.0 µM 10% | [15]; at 1.2 µM -3% | [15]; at 3.7 µM -3% | [15]; at 11.0 µM -5% | [15]; at 33.0 µM 10% | [15]; at 100.0 µM 18% | [7]; at 1.2 µM 0% | [7]; at 3.7 µM -2% | [7]; [16] 1% | [7]; at 11.0 µM -3% | [7]; at 33.0 µM -3% | [7]; [17] 52% | [7]; at 50.0 µM -7.1% | [7]; at 100.0 µM 10% | [8]; at 1.2 µM 0% | [8]; at 3.7 µM 2% | [8]; [16] -7% | [8]; at 11.0 µM -3% | [8]; at 33.0 µM -7% | [8]; [17] 8% | [8]; at 50.0 µM 7.75% | [8]; at 100.0 µM 16% | [9]; at 1.2 µM -1% | [9]; at 3.7 µM -1% | [9]; at 11.0 µM 1% | [9]; at 33.0 µM -1% | [9]; at 100.0 µM 14% | [10]; [16] -10% | [10]; [17] 44% | [10]; at 50.0 µM 30.6% | [11]; at 1.2 µM 3% | [11]; at 3.7 µM 1% | [11]; at 11.0 µM -2% | [11]; at 33.0 µM -12% | [11]; at 100.0 µM 3% | [12]; [16] 4% | [12]; [17] 25% | [12]; at 50.0 µM 41.5% | [13]; at 1.2 µM 4% | [13]; at 3.7 µM 1% | [13]; [16] -4% | [13]; at 11.0 µM -3% | [13]; at 33.0 µM -4% | [13]; [17] 47% | [13]; at 50.0 µM -17.4% | [13]; at 100.0 µM 12% | [14]; at 1.2 µM 0% | [14]; at 3.7 µM -2% | [14]; at 11.0 µM -3% | [14]; at 33.0 µM -5% | [14]; at 100.0 µM 18% | [1]; at 1.2 µM -3% | [1]; at 3.7 µM -2% | [1]; at 11.0 µM -4% | [1]; at 33.0 µM -5% | [1]; at 100.0 µM 19% | [2]; at 1.2 µM -1% | [2]; at 3.7 µM 1% | [2]; at 11.0 µM -2% | [2]; at 33.0 µM -1% | [2]; at 100.0 µM 25% | [3]; [16] 21% | [3]; [17] 52% | [3]; at 50.0 µM 19.6% | [4]; at 1.2 µM 0% | [4]; at 3.7 µM -1% | [4]; at 11.0 µM -6% | [4]; at 33.0 µM -3% | [4]; at 100.0 µM 16%
